# In PubChem BioAssay (EPA / NIEHS):
# Values joined by “and” are separate entries in the source; they are usually repeats but may differ in a detail not shown here. Equal entries are not always repeated. Active and inactive are the calls of the source. Rule for the calls: active = hit-call score of the fitted dose curve at least 0.9, where 1 is the maximum; inactive = score below 0.9.
# Read-out: TIMP metallopeptidase inhibitor 1 (TIMP1), TIMP1 (gene 7076)
# Assay: BSK_MyoF_TIMP1: BioMAP Diversity Plus: MyoF Assay for TIMP metallopeptidase inhibitor 1 (TIMP1) Biomarker Activity (AID 2284269)
# Conditions: primary human lung fibroblasts
# Protocol: BSK_MyoF is a cell-based, multiplexed-readout assay that uses lung fibroblasts, […], with measurements taken at 24 hours after chemical dosing in a microplate: 96-well plate.BSK_MyoF_TIMP1 is an assay component measured in the BSK_MyoF assay. It measures TIMP-1 antibody related to regulation of gene expression using ELISA technology.Data from the assay component BSK_MyoF_TIMP1 was analyzed at the endpoint, BSK_MyoF_TIMP1, in the positive analysis fitting direction relative to DMSO as the negative control and baseline of activity. Using a type of binding reporter, gain or loss-of-signal activity can be used to understand protein changes. To generalize the intended target to other relatable targets, this assay endpoint is annotated to the 'protease' intended target family, where the subfamily is 'matrix metalloproteinase'.
# The levels of cell surface (or secreted, indicated by the prefix "s") biomarker endpoints were measured by ELISA. Overt cytotoxicity to cells in confluent adherent cultures (all systems other than the BT system) was assessed by measuring total protein levels using sulforhodamine B (SRB) staining in parallel cultures at the time of biomarker measurements, indicated as SRB endpoints. For proliferation assays for adherent cell types, individual cell types are cultured at sub-confluence and relative cell numbers quantified by SRB staining at time points optimized for each system (48 h: 3C and CASM3C systems; 72 h: BT and HDF3CGF systems; 96 h: SAg system). SRB was performed by staining cells with 0.1% SRB after fixation with 10% TCA and reading wells at 560 nm.Viability and proliferation of PBMC (T cells) was quantified by Alamar Blue reduction for the SAg and BT systems. For PBMC viability (referred to as PBMC Cytotoxicity within the assay endpoint names), cells were plated (75,000/well in a 96-well plate) and then chemical samples added for 1 h before addition of activators, SEB and TSST-1 (20 ng/mL final concentration each). Cells were incubated for 90 h. Then, Alamar Blue (20 uL/well) (Invitrogen, Cat DAL1100) was added for 6 h, and the plates were read with a fluorescence microplate reader at 546/580 nm (excitation/emission). For PBMC proliferation, cells were plated and activated as above but incubated for only 16 h prior to addition of Alamar Blue. Plates were read after 6 h.
Structure (SMILES),outcome,AC50
O=C1OC2(c3ccc(O)cc3Oc3cc(O)ccc32)c2ccccc21,inactive,
C=CC(=O)OCC(CO)(COC(=O)C=C)COC(=O)C=C,,2.05 µM (active)
c1ccc(Sc2ccccc2)cc1,,32.3 µM (active)
CCOC(=O)C=Cc1ccccc1,inactive,
Nc1ccc(N)c([N+](=O)[O-])c1,inactive,
CCOC(=O)CCCCCCCCC(=O)OCC,inactive,
CCCCCCCC1CCCC1=O (stereo not given),inactive,
OCC(F)(OC(F)(F)C(F)(OC(F)(F)C(F)(F)C(F)(F)F)C(F)(F)F)C(F)(F)F (stereo not given),inactive,
CC(C)Cc1ccc(C(C)C(=O)O)cc1 (stereo not given),inactive,
c1ccc2c(c1)-c1ccc3ccc4cccc5cc-2c1c3c45,inactive,
CC=CC(=O)C1=C(C)C=CCC1(C)C,inactive,
CCC(=O)OCC=Cc1ccccc1,inactive,
O=S1(=O)CC(Cl)(Cl)C(Cl)(Cl)C1,,3.94 µM (active)
CC(=O)CCC=C(C)CCC=C(C)C,inactive,
O=C(O)C(F)(F)C(F)(F)C(F)(F)C(F)(F)C(F)(F)C(F)(F)C(F)(F)C(F)F,inactive,
CC1=CC(C)C(C=O)C(C)C1 (stereo not given) (tested in a mixture with another compound),inactive,
COc1ccccc1NC(=O)CC(C)=O,inactive,
NC(=O)c1c(Cl)cccc1Cl,inactive,
CCCCCCCCCCCCS,inactive,
OCCN1CCOCC1,inactive,
CC(C)(C)c1cccc(O)c1,inactive,
O=S(=O)(O)C(F)(F)C(F)(F)OC(F)(F)C(F)(F)F,inactive,
C=C(C)C(=O)OCCC(F)(F)C(F)(F)C(F)(F)C(F)(F)C(F)(F)C(F)(F)C(F)(F)C(F)(F)F,inactive,
CC(=O)OCC=C(C)CCC=C(C)CCC=C(C)C,inactive,
O=C(O)C(F)(F)OC(F)(F)C(F)(F)OC(F)(F)C(F)(F)C(F)(F)C(F)(F)F,,11.9 µM (active) and 8.26 µM (active)
C=C1CC/C=C(\C)CC[C@@H]2[C@@H]1CC2(C)C,,34.6 µM (active)
CC(=O)OC(C)(C)C1CC=C(C)CC1 (stereo not given),inactive,
C=C(F)C(=O)OC(C(F)(F)F)C(F)(F)F,inactive,
CCCCCCCCCC(=O)OCC,inactive,
CC1(C)[C@H](C=C(Cl)Cl)[C@H]1C(=O)OCc1cccc(Oc2ccccc2)c1,inactive,
